# CHX counter: counter-screen for Shiga toxin inhibitors: cycloheximide protein synthesis inhibition. cell reporter, cycloheximide protein synthesis inhibition counterscreen. max response, %. 12% of 300,000 active. AID 2314; in the data active = max response mostly above about 13%, no sharp cut-off; inactive = mostly below about 14%; also: read at 38.3 µM for the half of the compounds with a filed dose; 0% is about no effect
# LmPK inh: blocks Leishmania mexicana pyruvate kinase activity | Q27686 | Potency, µM (highest dose often 57.5 µM), without a hit: at the top dose activity change, negative = inhibition, hits mostly inhibitors | 0.37% of 290,000 active | purified LmPK, Kinase-Glo ATP luminescence, 1 h | AID 1721; also: potency is read from the fitted curve at half-maximal effect; % is scaled to controls: 0 for no effect and ±100 for the full control effect
#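 qHTS format; LmPK 0.1 nM; substrates PEP 0.5 mM and ADP 0.1 mM. One-hour room-temperature incubation, then coupled luciferase luminescence; 0.5 nM enzyme wells mark activation.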
# FBPA Giardia inh: Giardia lamblia aldolase inhibition; A8B2U2; purified Giardia FBPA; Potency, µM (series often up to 59.6 µM), for inactives: at the top dose activity, negative = inhibition, most hits filed as inhibitors; 0.71% of 290,000 active; AID 2451; also: potency is read from the fitted curve at half-maximal effect; % is scaled to controls: 0 for no effect and ±100 for the full control effect; nearly all actives have a fitted effect of over 55% in size
# Target sequence (A8B2U2 whole entry, looked up): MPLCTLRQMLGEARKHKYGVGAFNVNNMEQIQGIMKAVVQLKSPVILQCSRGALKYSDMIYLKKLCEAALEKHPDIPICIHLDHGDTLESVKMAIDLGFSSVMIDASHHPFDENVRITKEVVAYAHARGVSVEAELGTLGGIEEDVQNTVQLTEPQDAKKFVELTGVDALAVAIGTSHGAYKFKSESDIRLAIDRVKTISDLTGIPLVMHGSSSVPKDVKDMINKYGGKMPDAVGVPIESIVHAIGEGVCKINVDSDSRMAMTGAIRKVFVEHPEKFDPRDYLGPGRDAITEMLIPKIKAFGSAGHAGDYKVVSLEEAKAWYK
#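 40 nM FBPA preincubated 10 min at RT with compound (up to 57.5 uM final), then substrate plus GAPDH/TPI/NAD/arsenate coupling and diaphorase/resazurin added. Fluorescence read after 20 min at RT, 525/598 nm.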
# Shiga inhibitor: blocks Shiga toxin action in Vero cells | inhibition, % at 38.7 µM | 9.2% of 290,000 active | Vero cells, Shiga toxin protein synthesis inhibition reporter | AID 2315; in the data active = inhibition mostly above about 28%, no sharp cut-off; inactive = mostly below about 43%; also: 0% is about no effect
# Tb PYK inh: inhibitors of Trypanosoma brucei pyruvate kinase; TbPYK enzyme, Kinase-Glo Plus ATP luminescence, 45 min; Potency, µM (titrated, usually from 76.8 µM), inactives show at the top dose activity, negative = inhibition, most hits filed as inhibitors; 0.12% of 410,000 active; AID 624173; also: potency is read from the fitted curve at half-maximal effect; % is scaled to controls: 0 for no effect and ±100 for the full control effect; nearly all actives have a fitted effect of over 50% in size
#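 Luminescence from Kinase-Glo Plus, added after a 45-minute room-temperature reaction, served as the end-point read-out. The enzyme and substrate were preincubated with compound before ADP (130 uM final) initiated turnover. Concentration-effect curves came from normalized qHTS data.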
# Sm TGR block: S. mansoni TGR enzyme inhibition; Q962Y6; purified TGR, DTNB reduction, TNB absorbance 405 nm; Potency, µM (doses to about 114 µM), without a hit: at the highest dose activity change, negative = inhibition, actives largely listed as inhibitors; 3% of 360,000 active; also: potency is read from the fitted curve at half-maximal effect; % is scaled to controls: 0 for no effect and ±100 for the full control effect; nearly all actives have a fitted effect of over 60% in size
#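 First, TGR (20 nM dispensed) and NADPH were mixed with compound. Second, a 15 min room-temperature incubation followed. Third, further NADPH and then DTNB were added to start the reaction. Finally, TNB absorbance was monitored kinetically.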
# An asterisk follows results filed as active; i = inactive; ? = inconclusive; nt = no result given; + = active, no number; ! = not active in a repeat; [ ] = dose if it differs, or a comment. Many of the other results were omitted from the sample, so hits are more common in it than they were. Unless noted, calls follow the shape of the dose curve; as a rule, active = well fitted curve in the direction sought with a large enough effect; inconclusive = small, poorly fitted or top-dose-only effect, or another doubt; inactive = no such curve, though single readings can be large; an effect the other way counts as inactive or inconclusive.
SMILES,CHX counter,LmPK inh,FBPA Giardia inh,Shiga inhibitor,Tb PYK inh,Sm TGR block
CCc1ccc(NC(=O)c2cc(-c3ccc4c(c3)OCO4)on2)cc1,-1,-3%,5%,-3,0%,-1%
Cc1cc(C)c(C(=O)/C=C/c2ccc3c(c2)OCO3)c(=O)[nH]1,3,3%,-15%,15,-8%,-25%
CC1(C(=O)NS(=O)(=O)c2ccc(Cl)cc2)CCN1C(=O)c1ccccc1CCc1ccccc1 (stereo not drawn),nt,nt,nt,nt,0%,nt
CS(=O)(=O)c1ccc2nc(NC(=O)C3CC3)sc2c1,nt,nt,nt,nt,-3%,nt
COC(=O)[C@H](Cc1ccccc1)NC(=O)[C@@H](C)CO,nt,nt,-1%[12.9 µM],nt,nt,nt
CCOC(=O)N/N=C/c1cn(CCCOc2ccc(C)cc2)c2ccccc12,64*,1%,0%,42*,-6%,0%
NC(=O)c1cc(C(=O)c2ccc(Cl)cc2Cl)c[nH]1,7,1%,0%,-2,2%,4%
O=c1c2ccccc2nc2ccc(NCc3ccco3)nn12,51*,2%,-10%,56*,8%,?
CCc1nc(N2CCN(C(=O)CCl)CC2)c2c3c(sc2n1)CC(C)CC3 (stereo not drawn),11*,-1%,-19%,36,5%,16µM*
CCc1ccc([C@@H]2C[C@H]3[C@@H](CN2S(=O)(=O)c2ccc(C)cc2)C(=O)C[C@@H](c2ccc(Cl)cc2)N3S(=O)(=O)c2ccc(C)cc2)cc1,nt,nt,nt,nt,-10%,nt
CCOC(=O)c1c(C)[nH]c(C)c1S(=O)(=O)NCC(=O)N1CCN(c2cccc(C)c2)C(C)C1 (stereo not drawn),nt,nt,nt,nt,3%,-10%
O=C(CSc1nnc(-c2ccc(F)cc2)o1)Nc1ccc(S(=O)(=O)N2CCCCCC2)cc1,-5,3%,1%,-19,2%,-20%
Cc1nc(C)c(-c2csc(Nc3cccnc3)n2)s1,34*,0%,0%,38*,0%,-7%
c1ccc(-n2cnc3cc(NCc4ccco4)ccc32)cc1,35*,-1%,-9%,63*,1%,-9%
O=c1c(Cl)c(N2CCN(c3ccc(F)cc3)CC2)cnn1-c1nc2ccccc2s1,39*,-8%,5%,75*,-1%,-9%
Clc1ccc(C2=NOC(c3nnc(-c4ccccc4)o3)C2)cc1 (stereo not drawn),-2,4%,6%,-2,-9%,1%
Cc1ccc(OCCOCCN2CCN(C)CC2)c([N+](=O)[O-])c1,2,-12%,?,2,-12%,1%
O=C(c1ccc(-c2ccccc2)cc1)C1CCCN(Cc2ccncc2)C1 (stereo not drawn),48*,1%,-9%,53,-6%,15%
Cc1ccc(-c2nc(-c3ccncc3)no2)c(Cl)c1,35*,-4%,14%,nt,-2%,0%
CCOC(=O)c1ccc(NC(=O)Nc2cccc(C)n2)cc1,-5,1%,2%,1,-3%,6%
Cc1ccc(SCCN2CCN(C)CCC2=O)cc1,28*!,8%,5%,77*,-3%,8%
Cc1ccc(S(=O)(=O)/C(=C/Cl)NC(=O)c2ccccc2)cc1,15*,-9%,-6%,13,-17%,40µM*
O=C(NCCc1ccc(Cl)cc1)c1cnc2sc(N3CCOCC3)nn2c1=O,nt,nt,nt,nt,-5%,14%
Cc1ccc(OCC(=O)OCc2cc(=O)n3ccsc3n2)cc1C,nt,nt,nt,nt,2%,5%
COc1ccccc1C1=Nn2c(nnc2-c2cccc(OC)c2OC)SC1,-2,nt,-7%,16,nt,nt
SMILES,CHX counter,LmPK inh,FBPA Giardia inh,Shiga inhibitor,Tb PYK inh,Sm TGR block
Cc1ccc(-n2ncc(C(=O)NCCc3c[nH]c4ccccc34)c2C2CCN(C(=O)OC(C)(C)C)CC2)cc1C,nt,nt,nt,nt,7%,-17%
Cc1ccc(N=Cc2c(C)[nH]n(-c3nc4ccccc4[nH]3)c2=O)cc1,5,25µM*,16%,1,?,-2%
CCOc1ccc(C(O)c2nccn2Cc2ccccc2)cc1 (stereo not drawn),-2,3%,-1%,-7,0%,11%
O=C(Nc1ccc2c(c1)OCCO2)c1cccc(C(=O)Nc2ccc3c(c2)OCCO3)c1,34*,3%,3%,37*,-7%,-6%
CC1(c2ccc3ccccc3c2)CCC(=O)O1 (stereo not drawn),nt,nt,nt,nt,3%,nt
COCCCNc1oc(-c2ccccc2OC)nc1C#N,4,7%,-2%,53,-1%,-15%
CC(C)OC(=O)c1c(NC(=O)c2ccco2)sc2c1CCCCC2,13,4%,-2%,-3,-11%,-1%
O=[N+]([O-])c1ccc(C(O)CSC(=S)N2CCCCC2)cc1 (stereo not drawn),46*,4%,2%,83*,0%,-5%
CN(C)C(=O)c1cc(C(=O)c2ccc(Cl)cc2Cl)c[nH]1,51*,6%,-9%,99*,-15%,-7%
O=C(Nc1cccc([N+](=O)[O-])c1)c1[nH]ncc1Cl,62*,-17%,0%,97*,4%,0%
CC1(c2ccccc2)CC(C)(C)N2C(=O)Cc3cccc1c32 (stereo not drawn),-4,2%,-8%,-14,9%,11%
C#CCSc1nc(-c2cccs2)ccc1C#N,0,1%,2%,-1,-1%,-25%
COc1ccc(-n2c(=O)c3c4c(sc3n(Cc3ccc(C)cc3C)c2=O)CCC4)c(OC)c1,nt,nt,nt,nt,0%,0%
CCOC(=O)N1CCN(c2ncc3c(n2)CC(c2ccc(OC)c(OC)c2)CC3=O)CC1 (stereo not drawn),nt,nt,nt,nt,-4%,4.5µM*
O=C(CNC(=O)C1CCCC1)Nc1ccccc1Br,nt,nt,nt,nt,9%,3%
O=C(NCC1COc2ccccc2O1)c1ccccc1 (stereo not drawn),50*,0%,9%,103*,2%,0%
C/C(=N\NC(=S)NCc1ccccc1)c1ccc(Br)cc1,2,0%,0%,25,3%,10%
O=C(NCC1CCCO1)c1ccc(COc2ccccc2Br)cc1 (stereo not drawn),15,0%,1%,+,-14%,2%
Cc1csc(NC(=O)c2ccc3ccccc3n2)n1,42*,-10%,-8%,98*,4%,8%
COc1ccc(C(=O)O/N=C(\C)c2ccccc2)cc1,16,6.3µM*,-6%,21,13µM*,6%
O=C(/C=C/C(=O)NCc1cccs1)NCc1cccs1,-3,0%,0%,-4,-1%,3%
COc1ccc(C(=O)/C=C/c2ccc(C)cc2)c(OC(=O)c2ccc([N+](=O)[O-])cc2)c1,32*,2%,-1%,16,-7%,0%
O=C(c1cc(-c2ccccc2)on1)N1CCCCCC1,29*,2%,1%,71*,-5%,-1%
CCc1sc(C(=O)Nc2ncccc2C)cc1C,41*,-4%,13%,55,-8%,5%
Cc1nnc(-c2ccc(N3CCCCCC3)c([N+](=O)[O-])c2)o1,15*,9%,2%,50*,-12%,30%

# Screening results as filed in PubChem BioAssay.
